Assay results: PubChem BioAssay AID720507 (National Center for Advancing Translational Sciences (NCATS), 2013)
The campaign covered roughly 2,300 compounds. About 140 (6.1%) were called active. About 18% were inconclusive and are not listed. Calls follow the shape of the dose curve; as a rule, active = well fitted activation curve with a large enough effect; inconclusive = small, poorly fitted or top-dose-only effect; inactive = flat fitted curve, though single readings scatter. These entries were drawn from the full list.

target: D(2) dopamine receptor (Homo sapiens) (UniProt P14416); experiment: qHTS of D3 Dopamine Receptor Agonist: D2 Dopamine Receptor B-arrestin Agonist Counterscreen; details: DiscoveRx PathHunter D2 beta-arrestin, luminescence, 90 min; series mostly up to 76.9 µM; activation: at the top concentration; also: nearly all actives have a fitted effect of over 70% in size; as to activation: % of control where 0% means no effect
Excerpt: D3 DARs represent a very important target for the treatment of several neuropsychiatric disorders. Indeed, one of the most promising therapeutic applications for the D3 DAR is in the area of addiction and related disorders. […] These findings have been observed with a number of addictive substances including cocaine, amphetamine, nicotine, and alcohol. […] Increased D3 DAR activity can thus lead to neuroprotective and neurorestorative actions in the CNS. […] This assay is used to profile the activity of the identified D3 dopamine receptor agonist against the D2 dopamine receptor. Greater than 10% of the maximum dopamine agonist response is desired for this assay. NIH Molecular Libraries Probe Production Centers Network [MLPCN] NIH Chemical Genomics Center [NCGC] MLPCN Grant: NS064831 Assay Submitter (PI): David Sibley
DiscoveRx D2 cells were thawed from frozen stock and seeded at 2,100 cells/ 3 uL/well media (DiscoveRx Plating Reagent 2) with MultiDrop Combi dispenser (Thermo Scientific, Logan, UT) onto white tissue culture treated 1536-well Aurora plates (Brooks Automation, Chelmsford, MA) and allowed to attach overnight at 37 deg C, 5% CO2. Next, 23 nL/well of compound solutions in DMSO were added with a pintool transfer (Kalypsis, San Diego, CA). […] The rest of the plate was dispensed with buffer only, 1 uL/well as well. The cells were stimulated by compounds or dopamine control for 90 minutes at 37 deg C, 5% CO2, after which 1.5 ul/well of DiscoveRx detection reagent was added with BioRAPTR FRD dispenser. The detection reagent was prepared by mixing of Galacton Star Substrate, Emerald II solution and PathHunter buffer (supplied by the assay kit) together at 1:5:19 proportion accordingly just prior to dispensing. The plates were incubated at ambient temperature for 1 hour and then the luminescent signal was read on ViewLux plate reader (PerkinElmer, Waltham, MA).
Potency is read from the fitted curve at half-maximal effect.

Chain of D(2) dopamine receptor (Homo sapiens) (P14416 whole entry, looked up): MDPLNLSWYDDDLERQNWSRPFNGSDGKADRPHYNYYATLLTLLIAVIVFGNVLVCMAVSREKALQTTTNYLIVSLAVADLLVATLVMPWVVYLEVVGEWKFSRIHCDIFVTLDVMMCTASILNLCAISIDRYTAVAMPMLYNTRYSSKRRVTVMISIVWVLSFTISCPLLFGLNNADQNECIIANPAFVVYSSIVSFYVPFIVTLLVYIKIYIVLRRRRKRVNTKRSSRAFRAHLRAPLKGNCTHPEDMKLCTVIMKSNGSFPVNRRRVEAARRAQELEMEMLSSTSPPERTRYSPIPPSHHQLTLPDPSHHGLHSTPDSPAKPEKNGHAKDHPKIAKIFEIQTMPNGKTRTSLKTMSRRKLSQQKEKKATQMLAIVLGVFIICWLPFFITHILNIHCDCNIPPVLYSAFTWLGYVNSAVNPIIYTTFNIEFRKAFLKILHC

SMILES | activation | Potency
O=C(Nc1cccnc1Cl)c1cc(-c2cccc(Cl)c2)on1 | -2.13% (inactive) | –
C/C(=N\NC(=S)NC1CCCCC1)c1ccc(C)o1 | 17.6% (inactive) | –
CC(=C1C(=O)c2ccccc2C1=O)N1CCN(c2ccccn2)CC1 | 24.7% (inactive) | –
CC(OC(=O)/C=C/c1ccccc1)C(=O)NC1CCCCC1C (centres undefined) | 2.72% (inactive) | –
c1ccc(-c2cnc(CN3CCN(c4ccccc4)CC3)o2)cc1 | 9.03% (inactive) | –
CCC(=O)Nc1ccc2c(c1)nc(CCN1CCN(c3ccccn3)CC1)n2C | 26.1% (inactive) | –
Cc1cc(C)c(/C=C2\C(=O)Nc3ccccc32)[nH]1 | -6.49% (inactive) | –
Nc1nonc1-n1nnc(C(=O)N/N=C/c2ccc(Cl)cc2)c1-c1ccc2c(c1)OCO2 | 13.9% (inactive) | –
COC(c1ccccc1)c1nnc(CCC(=O)N2CCN(CCOc3ccccc3)CC2)o1 (centres undefined) | 13.2% (inactive) | –
O=C(c1ccco1)N1CCN(Cc2cccc(C(F)(F)F)c2)CC1 | – | 31.6 µM (active)
CNCC(O)c1ccc(O)c(O)c1 (centres undefined) | – | 17.8 µM (active)
O=c1oc(-c2ccccc2NS(=O)(=O)c2ccc(Cl)cc2)nc2ccccc12 | -0.237% (inactive) | –
NS(=O)(=O)c1ccc(CCNC(=O)NC2CCCCC2)cc1 | -4.01% (inactive) | –
CC(C)c1ccc(OCC(O)CN2CCN(c3ccccn3)CC2)cc1 (centres undefined) | – | 39.8 µM (active)
COc1ccc(NC(C)=O)cc1NC(=O)CN1CCN(c2ccccn2)CC1 | 11.8% (inactive) | –
COc1cc(OC)c(-n2cc(-c3ccc(Cl)cc3)[nH]c2=O)cc1Cl | -7.23% (inactive) | –
Cc1cc(C)n2nc(C(=O)N3CCN(Cc4ccc5c(c4)OCO5)CC3)nc2n1 | 10.6% (inactive) | –

SMILES | activation | Potency
CCC(=O)Nc1ccc(C(=O)N2CCN(C(=O)c3ccco3)CC2)cc1 | -1.66% (inactive) | –
O=C(CCN1CCN(c2ccccc2)CC1)NNC(=S)Nc1ccccc1 | 25.2% (inactive) | –
Cc1n[nH]c(C)c1S(=O)(=O)N1CCCC(C(=O)NCC2COc3ccccc3O2)C1 (centres undefined) | 0.0237% (inactive) | –
CC(C)c1ccc2c(c1)c(SC(C)(C)C)c(CC(C)(C)C(=O)O)n2Cc1ccc(Cl)cc1 | 11.4% (inactive) | –
OCC1(Cc2ccccc2)CCN(Cc2cc3ccccc3o2)CC1 | – | 25.1 µM (active)
OC(COc1ccc2c(c1)CCC2)CN1CCN(c2cccc(Cl)c2)CC1 (centres undefined) | 27.5% (inactive) | –
O=C(CSC1CC(=O)N(CCc2ccccc2)C1=O)Nc1ccc(Cl)cc1 (centres undefined) | 5.18% (inactive) | –
CN1CCC(CN)(N2CCN(c3ccccc3)CC2)CC1 | 11.1% (inactive) | –
CC(=O)Nc1ccc(OCC(O)CN2CCN(c3ccccc3Cl)CC2)cc1 (centres undefined) | 18.5% (inactive) | –
O=C(NC(=O)c1ccccc1)Nc1ccccc1O | 3.31% (inactive) | –
Cc1c(C(=O)Nc2cccc(-c3nnc4n3CCCCC4)c2)oc2ccccc12 | -2.93% (inactive) | –
COc1ccc(S(=O)(=O)N2CCSCC2)cc1 | -3.27% (inactive) | –
O=S(=O)(c1ccc(F)cc1)N1CC=C(c2ccccc2)CC1 | 1.2% (inactive) | –
O=C(Cc1csc(Nc2nc(=S)[nH]c3ccccc23)n1)NCCCN1CCN(c2cccc(Cl)c2)CC1 | -1.51% (inactive) | –
CC(=O)C[C@@H](O)CC(=O)[C@H]1OC(=O)CCCCCCc2ccccc21 | -0.828% (inactive) | –
O=C1c2cccc3cccc(c23)N1CN1CCN(c2ccccn2)CC1 | 21.1% (inactive) | –
Cc1ccccc1OCC(O)CN1CCN(c2ccccn2)CC1 (centres undefined) | 7.71% (inactive) | –
